Screens from PubChem BioAssay.
Most compounds without a hit are left out; they make up all but 1.1% or so of the library.
SARS PLpro yeast – blocks SARS-CoV papain-like protease in a yeast assay; S. cerevisiae expressing SARS-CoV PLpro, growth rescue; AID 485353; hit rate 0.19% among 330,000; Potency, µM (top dose mostly 32.9 µM), usual class: activators; calls by dose curve; further: nearly all actives have a fitted effect of over 55% in size
RE007 growth inh – less growth of the S. pombe RE007 Vpr strain; S. pombe RE007 Vpr strain, BacTiter-Glo ATP luminescence, 24 h; Potency, µM (series often up to 92.2 µM), actives largely listed as inhibitors; hit rate 0.21% among 360,000; active means well fitted falling curve with a large enough effect; inconclusive means small, poorly fitted or top-dose-only effect; inactive means no such curve, though single readings can be large or run the other way; further: nearly all actives have a fitted effect of over 50% in size
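Fission yeast RE007 carrying one integrated HIV-1 vpr copy, seeded at OD 0.01 in PMG+AL medium with 23 nL pinned compound. Grown 24 h at 30 degrees; viability read by BacTiter-Glo luminescence after 5 min.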
TbPYK inhibitor – inhibitors of Trypanosoma brucei pyruvate kinase; AID 624173; TbPYK enzyme, Kinase-Glo Plus ATP luminescence, 45 min; hit rate 0.12% among 410,000; Potency, µM (top dose mostly 76.8 µM), actives largely listed as inhibitors; further: nearly all actives have a fitted effect of over 50% in size
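TbPYK + substrate in 50 mM TEA pH 7.2, 100 mM KCl, 10 mM MgCl2, 0.05% BSA, 0.01% Tween-20; cpd pinned; ADP 130 uM final; 45 min RT; Kinase-Glo Plus 10 min; luminescence endpoint.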
LmPK inh – blocks Leishmania mexicana pyruvate kinase activity. purified LmPK, Kinase-Glo ATP luminescence, 1 h. Potency, µM (series often up to 57.5 µM), actives largely listed as inhibitors. hit rate 0.37% among 290,000. AID 1721
Target sequence (Q27686 whole entry, looked up): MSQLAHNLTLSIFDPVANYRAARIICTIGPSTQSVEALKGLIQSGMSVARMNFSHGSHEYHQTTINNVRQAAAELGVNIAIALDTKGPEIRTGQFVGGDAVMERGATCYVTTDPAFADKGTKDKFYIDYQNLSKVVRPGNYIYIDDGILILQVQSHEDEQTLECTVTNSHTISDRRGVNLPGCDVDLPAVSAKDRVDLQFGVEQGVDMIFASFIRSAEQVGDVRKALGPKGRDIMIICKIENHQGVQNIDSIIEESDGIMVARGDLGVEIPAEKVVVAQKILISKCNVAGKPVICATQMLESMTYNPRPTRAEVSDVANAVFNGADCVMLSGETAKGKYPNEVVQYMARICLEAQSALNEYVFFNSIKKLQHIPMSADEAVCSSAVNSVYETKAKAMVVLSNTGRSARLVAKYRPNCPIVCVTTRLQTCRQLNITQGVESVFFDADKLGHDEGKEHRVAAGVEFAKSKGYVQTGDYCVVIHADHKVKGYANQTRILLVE
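qHTS format; LmPK 0.1 nM; substrates PEP 0.5 mM and ADP 0.1 mM. One-hour room-temperature incubation, then coupled luciferase luminescence; 0.5 nM enzyme wells mark activation.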
Giardia FBPA inh-1 – Giardia lamblia aldolase inhibition | A8B2U2 | purified Giardia FBPA | Potency, µM (highest dose often 59.6 µM), most hits filed as inhibitors | hit rate 0.71% among 290,000 | AID 2451; further: nearly all actives have a fitted effect of over 55% in size
Target sequence (A8B2U2 whole entry, looked up): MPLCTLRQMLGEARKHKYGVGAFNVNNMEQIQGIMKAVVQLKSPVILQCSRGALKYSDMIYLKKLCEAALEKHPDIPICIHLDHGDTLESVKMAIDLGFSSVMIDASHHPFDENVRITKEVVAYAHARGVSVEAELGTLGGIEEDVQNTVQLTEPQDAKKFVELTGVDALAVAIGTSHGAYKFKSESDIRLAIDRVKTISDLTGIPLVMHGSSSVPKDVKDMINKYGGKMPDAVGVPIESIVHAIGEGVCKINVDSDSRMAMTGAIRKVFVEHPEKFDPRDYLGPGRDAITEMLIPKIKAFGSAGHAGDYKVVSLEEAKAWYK
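Giardia FBPA (40 nM reagent) was preincubated 10 min at RT with compound (up to 57.5 uM final), then substrate plus GAPDH/TPI/NAD/arsenate coupling system with diaphorase/resazurin was added; resorufin fluorescence (525/598 nm) was read after 20 min.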
Giardia growth – inhibitors of Giardia lamblia growth; hit rate 5% among 1,500; Giardia lamblia trophozoite growth inhibition; Potency, µM (top dose mostly 57.5 µM), actives largely listed as inhibitors; shares compounds with Giardia FBPA inh-1;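 further: trophozoites exposed to compound for 48 h at 37 °C; nearly all actives have a fitted effect of over 70% in size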
Mammalian tox – toxic to mammalian cells in Giardia aldolase counter-screen. shares compounds with Giardia FBPA inh-1. mammalian cell viability counter-screen, qHTS. Potency, µM (highest dose often 57.5 µM), most hits filed as inhibitors. hit rate 4% among 1,500. AID 2786;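 further: Chinese hamster ovary cells used as mammalian cytotoxicity surrogate; viability measured as cellular ATP by luminescence; compound exposure lasted 48 h before reading; nearly all actives have a fitted effect of over 60% in size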
Giardia FBPA inh-2 – confirmation of Giardia fructose-bisphosphate aldolase inhibitors; shares compounds with Giardia FBPA inh-1; purified Giardia aldolase enzyme activity, qHTS; Potency, µM (top dose mostly 57.5 µM), actives largely listed as inhibitors; hit rate 5% among 1,500; further: nearly all actives have a fitted effect of over 45% in size
Rabbit FBPA inh – blocks rabbit muscle aldolase in Giardia aldolase selectivity test; shares compounds with Giardia FBPA inh-1; AID 2794; Potency, µM (series often up to 57.5 µM), actives largely listed as inhibitors; Rabbit muscle FBPA enzyme inhibition, selectivity counter-screen; hit rate 4% among 1,500; further: nearly all actives have a fitted effect of over 60% in size
GAPDH coupling – GAPDH inhibition flagged for Giardia aldolase hits; shares compounds with Giardia FBPA inh-1; GAPDH coupling enzyme counterscreen, biochemical, qHTS; Potency, µM (series often up to 57.5 µM), hits mostly inhibitors; hit rate 6% among 1,500; further: nearly all actives have a fitted effect of over 55% in size
Hits are given with their value; 0 = inactive; ? = inconclusive; - = no result given; [ ] = remark or other dose. Unless noted, the call rests on the fitted dose curve; in most records, active means well fitted curve in the direction sought with a large enough effect; inconclusive means small, poorly fitted or top-dose-only effect, or another doubt; inactive means no such curve, though single readings can be large; an effect the other way counts as inactive or inconclusive.

SMILES	SARS PLpro yeast	RE007 growth inh	TbPYK inhibitor	LmPK inh	Giardia FBPA inh-1	Giardia growth	Mammalian tox	Giardia FBPA inh-2	Rabbit FBPA inh	GAPDH coupling
CN(C)S(=O)(=O)c1ccc(C(=O)Nc2nnc(-c3cccs3)o2)cc1	0	0	0	0	17.7µM	14.1µM	0	0	0	0
COc1ccccc1-n1c(CNC(=O)c2ccco2)n[nH]c1=S	?	0	?	0	11µM	0	0	0	0	0
CNC(C)Cc1ccccc1Sc1ccc(O)cc1 (stereo unspecified)	0	0	0	0	0	-	-	-	-	-
COc1ccc(C2C(=O)N(C3CCCCC3)CC(=O)N2CCc2ccc(OC)c(OC)c2)cc1 (stereo unspecified)	-	-	0	-	-	-	-	-	-	-
CN(C)c1ccc(C(=S)N2CCN(Cc3ccccc3)CC2)cc1	0	0	?	0	6.3µM	0	0	0	?	?
N#Cc1ccc(C(=O)Nc2nnc(-c3cccs3)o2)cc1	0	0	0	0	?	-	-	-	-	-
CCN1CCN(C(=S)c2ccc(O)cc2)CC1	0	0	?	0	8.9µM	0	0	0	0	0
N#C/C(=C(/O)COC(=O)c1cccnc1Cl)c1nc2ccccc2[nH]1	0	0	0	0	17.7µM	0	0	0	0	0
Cn1c(=O)c2c([nH]c(=S)n2Cc2ccc(Cl)cc2)n(C)c1=O	0	0	3.5µM	?	8.9µM	0	0	0	0	0
COc1cc(NC(=O)C(Cc2ccccc2)NS(=O)(=O)c2cccs2)cc(OC)c1 (stereo unspecified)	-	-	0	-	-	-	-	-	-	-
Cc1cc(=O)n2cccc(O)c2n1	0	0	0	0	20µM	0	0	0	?	?
O=C(Nc1nc(-c2ccccn2)cs1)c1ccc([N+](=O)[O-])o1	0	0	?	0	-	-	-	0	0	0
CCOc1ccc(OCc2cccc(C(=O)N3CCCC3)c2)cc1	0	0	0	0	0	-	-	-	-	-
CC[C@]1(O)C[C@H]2CN(CCC3=c4ccccc4=N[C]3[C@@](C(=O)OC)(c3cc4c(cc3OC)N(C)[C@H]3[C@@](O)(C(N)=O)[C@H](O)[C@]5(CC)C=CCN6CC[C@]43[C@@H]65)C2)C1	-	-	0	-	-	-	-	-	-	-
CCCCCn1cnc2c(=S)nc(N)[nH]c21	0	-	0	0	2.8µM	0	0	0	0	0
CCn1cc(S(=O)(=O)c2cc(C)cc(C)c2)c(=O)c2cc(F)c(N3CCCCC3)cc21	-	-	0	-	-	-	-	-	-	-
O=C(O)CC/C(=N/Nc1ncc(C(F)(F)F)cc1Cl)C(=O)O	0	0	0	0	11.2µM	15.8µM	0	0	0	0
CCOc1ccc(-c2nc3c(c(SCC(=O)N4CCCCC4)n2)Cc2cc(C)ccc2O3)cc1	-	-	0	-	-	-	-	-	-	-
COc1ccc(CN2CCCN(C)CC2)c(OC)c1C	0	0	0	0	?	-	-	-	-	-
Nn1c(SCC(=O)Nc2cc(C(F)(F)F)ccc2Cl)nncc1=O	0	0	0	0	?	-	-	-	-	-
CN(C)c1ccc(C(=O)Nc2nnc(C3=COCCO3)o2)cc1	0	0	0	0[11.5 µM]	17.7µM	?	0	0	0	0
COc1cccc(-c2nc(-c3ccccc3)no2)c1	0	0	0	0	0	-	-	-	-	-
O=C(NC(=S)Nn1cnnc1)c1ccccc1	0	0	0	-	-	-	-	-	-	-
O=C(CCSc1ccccc1)Nc1nnc(-c2cccs2)o1	0	0	0	0	15.8µM	0[10.4 µM]	0	0	0	0
CCN(CC(=O)NCc1ccc(F)cc1)C(=O)CN1CCN(c2ccc(OC)cc2)CC1	0	0	0	0	7.9µM	0	0	0	0	0
SMILES	SARS PLpro yeast	RE007 growth inh	TbPYK inhibitor	LmPK inh	Giardia FBPA inh-1	Giardia growth	Mammalian tox	Giardia FBPA inh-2	Rabbit FBPA inh	GAPDH coupling
Cc1cccc(-c2noc(-c3ccc4c(c3)OCO4)n2)c1	0	0	0	0	0	-	-	-	-	-
COc1ccc(CN2CCN(C(C)C(=O)N(C)Cc3cccc(F)c3)CC2)cc1OC (stereo unspecified)	0	0	0	0	16µM	?	0	0	0	0
COc1ccccc1-c1n[nH]c(=S)n1N	0	0	0	0	16µM	0	0	0	0	0
Cc1ccc(C(=S)N2CCN(Cc3ccccc3)CC2)s1	0	0	?	0	18µM	0	0	?	?	?
CC(C)CCNC(=O)c1ccc(Cn2c(SCC(=O)NC(C)C)nc3ccccc3c2=O)cc1	-	-	0	-	-	-	-	-	-	-
O=C(Nc1nc(-c2ccccn2)cs1)c1ccc2c(c1)OCCO2	0	0	0	0	17.7µM	0[10.4 µM]	?	0	0	0
COc1cc(Br)c(CN2CCCN(C)CC2)cc1OC	0	0	0	0	13µM	0	0	0	0	0
CCC(=O)N1CCc2cc(S(=O)(=O)CCC(=O)N3CCN(c4cccc(C)c4)C(C)C3)ccc21 (stereo unspecified)	-	-	0	-	-	-	-	-	-	-
Cc1cn2c(=O)cc(COc3ccccc3NC(=O)c3ccco3)nc2s1	-	-	0	-	-	-	-	-	-	-
O=C(NC(=S)Nn1cnnc1)c1ccccc1Br	0	0	0	0	11µM	?	0	0	0	0
Cc1ccc(C)c(/C=N/Nc2nc3ccccc3c(=O)n2O)c1	0	0	?	0	15.8µM	?	0	0	0	0
O=C(NCCCN1CCCC1)[C@H](CSCc1ccccc1)N1Cc2ccccc2C1=O	0	0	0	0	17.7µM	0[10.4 µM]	0	0	0	0
COc1ccccc1-n1c(-c2ccco2)n[nH]c1=S	0	0	10µM	?	14µM	0[10.4 µM]	0	0	0	0
O=c1cnc2cnc(Oc3cccc(Cl)c3)nc2n1C1CC1	-	-	0	-	0	-	-	-	-	-
Cc1oc(C)c2c(=O)ccc3c(c12)OC(N)=C(C#N)C3c1ccccc1Cl (stereo unspecified)	0	0	0	0	11.2µM	0	0	0	0	0
CCOC(=O)Cc1c[nH]c(=S)[nH]c1=O	0	0	0	0	17.7µM	0[10.4 µM]	0	0	0	0
O/N=C1/CCc2nonc2/C1=N/O	0	?	0	0	15.8µM	8.91µM	0	0	0	0
Cc1ccc(CNC(=O)CSc2nc3ccccc3[nH]2)cc1	0	0	0	0	12.6µM	0	0	0	0	0
N#C/C(=C(/O)COC(=O)c1ccc(O)cc1)c1nc2ccccc2[nH]1	0	0	0	0	9.98µM	0	0	0	0	0
CCOc1ccc(-n2c(O)c(N=Nc3c(C)n(C)n(-c4ccccc4)c3=O)c(=O)[nH]c2=O)cc1	0	0	0	0	15.8µM	?	0	0	0	0
O=C(O)c1cccc(Cl)n1	0	0	0	0	0	-	-	-	-	-
